From the supplement of paper PMC8728848
The full list was thinned out, with the strongest signals kept by preference.

Key:
Test in all cases: glycan array binding signal (z-score within array); higher = stronger binding
Settings in all cases: glycan notation: IUPAC condensed, linker removed
[1] = target: GlcNAc(b1-3)Gal(b1-4)GlcNAc(b1-3)Gal(b1-4)GlcNAc(b1-3)Gal(b1-4)GlcNAc(b1-3)Gal(b1-4)GlcNAc(b1-2)Man(a1-3)[GlcNAc(b1-3)Gal(b1-4)GlcNAc(b1-3)Gal(b1-4)GlcNAc(b1-3)Gal(b1-4)GlcNAc(b1-3)Gal(b1-4)GlcNAc(b1-2)Man(a1-6)]Man(b1-4)GlcNAc(b1-4)GlcNAc
In short: (§1)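 From the Consortium for Functional Glycomics database, 3228 arrays were curated, keeping only those whose protein sequence was available. Binding is given as a within-array Z-score averaged across arrays sharing a protein sequence and across linkers. Negative Z-scores can be read as non-binding.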

[2] = target: GlcNAc(b1-3)Gal(b1-4)GlcNAc(b1-3)Gal(b1-4)GlcNAc(b1-3)Gal(b1-4)GlcNAc(b1-3)Gal(b1-4)GlcNAc(b1-2)Man(a1-3)[GlcNAc(b1-3)Gal(b1-4)GlcNAc(b1-3)Gal(b1-4)GlcNAc(b1-3)Gal(b1-4)GlcNAc(b1-3)Gal(b1-4)GlcNAc(b1-2)Man(a1-6)]Man(b1-4)GlcNAc(b1-4)[Fuc(a1-6)]GlcNAc
In short: as §1

[3] = target: GlcNAc(b1-3)Gal(b1-4)GlcNAc(b1-3)Gal(b1-4)GlcNAc(b1-3)Gal(b1-4)GlcNAc(b1-3)Gal(b1-4)GlcNAc(b1-2)[GlcNAc(b1-3)Gal(b1-4)GlcNAc(b1-3)Gal(b1-4)GlcNAc(b1-3)Gal(b1-4)GlcNAc(b1-3)Gal(b1-4)GlcNAc(b1-6)]Man(a1-6)[GlcNAc(b1-3)Gal(b1-4)GlcNAc(b1-3)Gal(b1-4)GlcNAc(b1-3)Gal(b1-4)GlcNAc(b1-3)Gal(b1-4)GlcNAc(b1-2)Man(a1-3)]Man(b1-4)GlcNAc(b1-4)[Fuc(a1-6)]GlcNAc
In short: as §1

[4] = target: GlcNAc(b1-3)Gal(b1-4)GlcNAc(b1-3)Gal(b1-4)GlcNAc(b1-3)GalNAc
In short: as §1

[5] = target: GlcNAc(b1-3)Gal(b1-4)GlcNAc(b1-3)[GlcNAc(b1-3)Gal(b1-4)GlcNAc(b1-3)]GalNAc
In short: as §1

[6] = target: Neu5Ac(a2-3)Gal(b1-3)GalNAc(b1-3)Gal(b1-4)GlcNAc
In short: as §1

[7] = target: Neu5Ac(a2-3)Gal(b1-3)GalNAc(b1-4)[Neu5Ac(a2-3)]Gal(b1-4)Glc
In short: as §1

[8] = target: Neu5Ac(a2-3)Gal(b1-3)GlcNAc(b1-2)Man
In short: as §1

[9] = target: Neu5Ac(a2-3)Gal(b1-3)GlcNAc(b1-3)Gal(b1-4)GlcNAc
In short: as §1

[10] = target: Neu5Ac(a2-3)Gal(b1-3)]Neu5Ac(a2-3)Gal(b1-4)]GlcNAc
In short: as §1

[11] = target: Neu5Ac(a2-6)Gal(b1-4)GlcNAc(b1-2)Man(a1-3)[Neu5Ac(a2-3)Gal(b1-4)GlcNAc(b1-2)Man(a1-6)]Man(b1-4)GlcNAc(b1-4)GlcNAc
In short: as §1

[12] = target: Neu5Ac(a2-6)Gal(b1-4)GlcNAc(b1-2)Man(a1-6)Man(b1-4)GlcNAc(b1-4)GlcNAc
In short: as §1

[13] = target: Neu5Gc(a2-6)Gal(b1-4)GlcNAc
In short: as §1

B1: Jacalin (Artocarpus integrifolia) (protein)
chain: MAYSSLLSLSVLALLFSISSADTRKWFLANGINQNPIGIIEAAVGVSEDLLNLNGMEAKNDEQSGISQTVIVGPWGAKVSTSSNGKAFDDGAFTGIREINLSYNKETAIGDFQVVYDLNGSPYVGQNHKSFITGFTPVKISLDFPSEYIMEVSGYTGNVSGYVVVRSLTFKTNKKTYGPYGVTSGTPFNLPIENGLIVGFKGSIGYWLDYFSMYLSL
glycan array binding signal (z-score) [1]: 4.05 | glycan array binding signal (z-score) [2]: 4.23 | glycan array binding signal (z-score) [3]: 5.64 | glycan array binding signal (z-score) [4]: 1.03 | glycan array binding signal (z-score) [5]: 0.857 | glycan array binding signal (z-score) [6]: -0.336 | glycan array binding signal (z-score) [7]: -0.262 | glycan array binding signal (z-score) [8]: -0.194 | glycan array binding signal (z-score) [9]: -0.274 | glycan array binding signal (z-score) [10]: -0.263 | glycan array binding signal (z-score) [11]: -0.241 | glycan array binding signal (z-score) [12]: -0.259 | glycan array binding signal (z-score) [13]: -0.247
